Source: the supplement of paper PMC6555819

Tested on: FXR:RXRa (NR concentration 270 nM, RXRa partner concentration 90 nM)
Assay: PBM binding z-score (relative to random genomic background probes); higher = stronger binding; sequences stand for … in GC…GCGATTGACAGCGTAGAATGAAGG
Summary of the method: (§1)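 Binding z-scores take random background probes as their reference. They come from custom Agilent 4×180K protein-binding microarrays incubated 1 h with ligand-free nuclear receptor dimers, with antibodies against each partner (one per run) detecting binding. Scanned fluorescence was regression-normalized.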

| Sequence | PBM binding z-score |
| --- | --- |
| AATACAGGGTCACTAGGCCAGAGTGGGTACGAAT | 5.94 |
| CCTCGGAGGACACCAGGAGGTCAGAGCTGCCAGA | 1.2 |
| CGAACTAGGTCAAAGGATAGTGAAAGGCGACGTA | 3.37 |
| TAGCCTAGGTCAAGCGGGCCAGTATAGTGTCGGC | 4.12 |
| ATATGTAGGTTAGAGTCATTCAGAAAGTAGGGAA | 0.573 |
| CGAACTAGGTCACCAGGACAGTTAAGAGGTTGGA | 3.97 |
| ATTTGTAGGTTATCGGGTCATTCAGTTTGCGCAT | 3.62 |
| CGAACTAGGTCAATGGACAGTGAAAGGCGACGTA | 3.01 |
| CGAACTAGGTCAAAGGACTGTGAAAGGCGACGTA | 3.86 |
| CCTTCTGGGCCATTCAGAGGTCATTGATCATATG | 2.86 |
| CGAACTAGGTCACCATGACAGTGAAGAGGTTGGA | 3.62 |
| CGAACTAGGTCACCAGGTCAGTGAAGAGGTTGGA | 4.69 |
| GCTGCTAGGTCAGGATGGTCAGCTAACGGGTACG | 0.825 |
| CGAACTAGGTCAAAGGACAGTGATAGGCGACGTA | 3.8 |
| CCTACTGGGCCATCAGGTGATTGATATCAACGTT | -0.454 |
| ATATGTATGTTAGGGTCATTCAGAAAGTAGGGAA | 4.58 |
| CGTCCAAGGTCAATGCTAGGCCAGTGAAAGCATT | 6.44 |
| ATATGTTGGTTAGGGTCATTCAGAAAGTAGGGAA | 4.81 |
| CGAGCTAGGTCAAAGGACAGTGAAAGGCGACGTA | 4.09 |
| GATACAGGGGCAAGGCCAGAGTACGCGTATTGAT | -0.0183 |

| Sequence | PBM binding z-score |
| --- | --- |
| CGAACTAGGTCACCAAGACAGTGAAGAGGTTGGA | 3.75 |
| ATATGTAGGTTAGGGTCATTAAGAAAGTAGGGAA | 4.6 |
| TTACCAAGGTGAAAGGTCGTTGAAGCACGCCTTG | 4.16 |
| CGTCCGAGGTCAAAGGTCAGTGAAGAGATGACGG | 8.25 |
| AATACAGGATCACTAGGCCAGAGTAGGTACGAAT | -0.102 |
| ATATGTAGGTTAGGGTCATTCAAAAAGTAGGGAA | 4.97 |
| CGTCTAAGGTCAAGGTCAGTGAAAGAGACTCGAA | 8.18 |
| CGAACTAAGTCATCCAGGACAGTGAATACATTGA | 0.0178 |
| CAAACTAGGTCACAGAGGTCAAACTCCGTGCGTA | 7.52 |
| CGTCCAAGGTCAGATAGGTCAGTGAATGCCGAGT | 5.44 |
| CAAACTAGGTCACGAAAGGTCAACGTCGAATGAC | 7.41 |
| CCTACAGGGCCAAAGGTCATTGATTCCAATGCTC | 5.3 |
| CGAACTAGGTAACCAGGACAGTGAAGAGGTTGGA | -0.0198 |
| GATACAAGGTCAGCTAGAGGCCAGAGTATGGAAA | 5.51 |
| CCTACTGGGGCACGAAAGGTCATTGATTCAGTGA | 4.09 |
| GCATATAGGTAATTCAAGGTGAAAGTCCGATTGT | 0.457 |
| ACTCGGAGGACAAATGTCAGAGCTACGCCAGTGA | -0.155 |
| TCTCGGAGGACACGAAAGGTCAGAACTCGACATC | 2.77 |
| TAGCATAGGTCATGCGGGCCAGTATAGTGTCGGC | 5.29 |

Tested on: LXRa:RXRa (NR concentration 270 nM, RXRa partner concentration 90 nM)
Assay: as above
Summary of the method: as §1

| Sequence | PBM binding z-score |
| --- | --- |
| AATACAGGGTCACTAGGCCAGAGTGGGTACGAAT | 5.03 |
| CCTCGGAGGACACCAGGAGGTCAGAGCTGCCAGA | 1.69 |
| CGAACTAGGTCAAAGGATAGTGAAAGGCGACGTA | 2.22 |
| TAGCCTAGGTCAAGCGGGCCAGTATAGTGTCGGC | 3.15 |
| ATATGTAGGTTAGAGTCATTCAGAAAGTAGGGAA | 1.04 |
| CGAACTAGGTCACCAGGACAGTTAAGAGGTTGGA | 2.32 |
| ATTTGTAGGTTATCGGGTCATTCAGTTTGCGCAT | 4.05 |
| CGAACTAGGTCAATGGACAGTGAAAGGCGACGTA | 1.85 |
| CGAACTAGGTCAAAGGACTGTGAAAGGCGACGTA | 2.36 |
| CCTTCTGGGCCATTCAGAGGTCATTGATCATATG | 4.26 |
| CGAACTAGGTCACCATGACAGTGAAGAGGTTGGA | 1.88 |
| CGAACTAGGTCACCAGGTCAGTGAAGAGGTTGGA | 3.38 |
| GCTGCTAGGTCAGGATGGTCAGCTAACGGGTACG | 0.646 |
| CGAACTAGGTCAAAGGACAGTGATAGGCGACGTA | 2.62 |
| CCTACTGGGCCATCAGGTGATTGATATCAACGTT | -0.704 |
| ATATGTATGTTAGGGTCATTCAGAAAGTAGGGAA | 3.8 |
| CGTCCAAGGTCAATGCTAGGCCAGTGAAAGCATT | 4.55 |
| ATATGTTGGTTAGGGTCATTCAGAAAGTAGGGAA | 4 |
| CGAGCTAGGTCAAAGGACAGTGAAAGGCGACGTA | 2.67 |
| GATACAGGGGCAAGGCCAGAGTACGCGTATTGAT | -0.167 |

| Sequence | PBM binding z-score |
| --- | --- |
| CGAACTAGGTCACCAAGACAGTGAAGAGGTTGGA | 1.93 |
| ATATGTAGGTTAGGGTCATTAAGAAAGTAGGGAA | 3.41 |
| TTACCAAGGTGAAAGGTCGTTGAAGCACGCCTTG | 3.41 |
| CGTCCGAGGTCAAAGGTCAGTGAAGAGATGACGG | 7.31 |
| AATACAGGATCACTAGGCCAGAGTAGGTACGAAT | -0.204 |
| ATATGTAGGTTAGGGTCATTCAAAAAGTAGGGAA | 4.06 |
| CGTCTAAGGTCAAGGTCAGTGAAAGAGACTCGAA | 6.22 |
| CGAACTAAGTCATCCAGGACAGTGAATACATTGA | -0.0444 |
| CAAACTAGGTCACAGAGGTCAAACTCCGTGCGTA | 6.77 |
| CGTCCAAGGTCAGATAGGTCAGTGAATGCCGAGT | 3.81 |
| CAAACTAGGTCACGAAAGGTCAACGTCGAATGAC | 7.98 |
| CCTACAGGGCCAAAGGTCATTGATTCCAATGCTC | 5.24 |
| CGAACTAGGTAACCAGGACAGTGAAGAGGTTGGA | -0.368 |
| GATACAAGGTCAGCTAGAGGCCAGAGTATGGAAA | 3.77 |
| CCTACTGGGGCACGAAAGGTCATTGATTCAGTGA | 5.15 |
| GCATATAGGTAATTCAAGGTGAAAGTCCGATTGT | 4.97 |
| ACTCGGAGGACAAATGTCAGAGCTACGCCAGTGA | -0.111 |
| TCTCGGAGGACACGAAAGGTCAGAACTCGACATC | 3.63 |
| TAGCATAGGTCATGCGGGCCAGTATAGTGTCGGC | 5.13 |
